Assay [1] is described as follows: small molecules captured by biotinylated probe aFSTL3 – biochemical, small-molecule microarray, fluorescence 635/667, stem cell growth factor project, primary screen (AID 1064).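 Also: measures binding of the biotinylated anti-FSTL3 antibody to printed compounds.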 As to conditions: higher = more signal.
A short description of assay [2]: binders from COS7 lysate, DM2A8 probe, primary screen, torsin A project, cell lysate, small-molecule microarray, fluorescence 635/667 (AID 1065). As to conditions: higher = more signal, COS7 lysate expressing mutant human TOR1A.
The nature of assay [3]: small molecules captured by biotinylated probe aFGF2 – biochemical, small-molecule microarray, fluorescence 635/667, stem cell growth factor project, primary screen (AID 1067).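 Also: measures binding of biotinylated aFGF2 protein to printed compounds on slides; z-score merges feature fluorescence and signal-to-noise across triplicate slides.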 As to conditions: higher = more signal.
A short description of assay [4]: small molecules captured by biotinylated probe aFGF10 – biochemical, small-molecule microarray, fluorescence 635/667, stem cell growth factor project, primary screen (AID 1071).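 Also: score merges 667 nm spot intensity and signal to noise from triplicate slides.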 Particulars: higher = more signal.
Assay [5] has as its target Neurogenic locus notch homolog protein 2 (Homo sapiens) (UniProt Q04721). The assay can be described thus: small molecules binding Notch2 protein – biochemical, small-molecule microarray, 635 nm fluorescence, stem cell growth factors, primary screen (AID 1073). Particulars: higher = more signal.
The target of assay [6] is Pro-neuregulin-1, membrane-bound isoform (Homo sapiens) (UniProt Q02297). The assay can be described thus: small molecules binding neuregulin-1 protein – biochemical, small-molecule microarray, fluorescence 635/667, psychiatric disease protein project, primary screen (AID 1075).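 Also: score combines 667 nm spot fluorescence with signal to noise.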 As to conditions: NRG1 binding, 635 nm fluorescence, higher = more signal.
In assay [7] the test system is Neuregulin-1 EGF-like domain. Nature of the assay: small molecules binding NRG1 EGF domain – biochemical, small-molecule microarray, 635 nm fluorescence, primary screen (AID 1081).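 Also: binding of the protein to compounds printed on small-molecule microarray slides.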 Particulars: higher = more signal.
Assay [8] in a line: FRG1 expression reporter modulators in myotubes – cell-based, C2C12 myotubes, firefly/Renilla luciferase, luminescence, FRG1 inhibition for FSHD, primary screen (AID 1084). Particulars: FRG1 promoter luciferase, higher = more signal, called active from +8 up or from −8 down.
Assay [9] can be described thus: small molecules captured by biotinylated probe aFST – biochemical, small-molecule microarray, fluorescence 635/667, stem cell growth factor project, primary screen (AID 1086).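 Also: score merges 667 nm fluorescence with signal-to-noise of each printed compound spot.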 As to conditions: higher = more signal.
Assay [10] in a line: binders of probe aHhip on microarray, primary screen, stem cell growth factor project, biochemical, small-molecule microarray, fluorescence 635/667 (AID 1087).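 Also: score merges spot fluorescence at 667nm with spot signal to noise ratio.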 Particulars: higher = more signal.

Active and inactive are the calls of the source.

Sequence of Neurogenic locus notch homolog protein 2 (Homo sapiens) (Q04721 whole entry, looked up, canonical isoform): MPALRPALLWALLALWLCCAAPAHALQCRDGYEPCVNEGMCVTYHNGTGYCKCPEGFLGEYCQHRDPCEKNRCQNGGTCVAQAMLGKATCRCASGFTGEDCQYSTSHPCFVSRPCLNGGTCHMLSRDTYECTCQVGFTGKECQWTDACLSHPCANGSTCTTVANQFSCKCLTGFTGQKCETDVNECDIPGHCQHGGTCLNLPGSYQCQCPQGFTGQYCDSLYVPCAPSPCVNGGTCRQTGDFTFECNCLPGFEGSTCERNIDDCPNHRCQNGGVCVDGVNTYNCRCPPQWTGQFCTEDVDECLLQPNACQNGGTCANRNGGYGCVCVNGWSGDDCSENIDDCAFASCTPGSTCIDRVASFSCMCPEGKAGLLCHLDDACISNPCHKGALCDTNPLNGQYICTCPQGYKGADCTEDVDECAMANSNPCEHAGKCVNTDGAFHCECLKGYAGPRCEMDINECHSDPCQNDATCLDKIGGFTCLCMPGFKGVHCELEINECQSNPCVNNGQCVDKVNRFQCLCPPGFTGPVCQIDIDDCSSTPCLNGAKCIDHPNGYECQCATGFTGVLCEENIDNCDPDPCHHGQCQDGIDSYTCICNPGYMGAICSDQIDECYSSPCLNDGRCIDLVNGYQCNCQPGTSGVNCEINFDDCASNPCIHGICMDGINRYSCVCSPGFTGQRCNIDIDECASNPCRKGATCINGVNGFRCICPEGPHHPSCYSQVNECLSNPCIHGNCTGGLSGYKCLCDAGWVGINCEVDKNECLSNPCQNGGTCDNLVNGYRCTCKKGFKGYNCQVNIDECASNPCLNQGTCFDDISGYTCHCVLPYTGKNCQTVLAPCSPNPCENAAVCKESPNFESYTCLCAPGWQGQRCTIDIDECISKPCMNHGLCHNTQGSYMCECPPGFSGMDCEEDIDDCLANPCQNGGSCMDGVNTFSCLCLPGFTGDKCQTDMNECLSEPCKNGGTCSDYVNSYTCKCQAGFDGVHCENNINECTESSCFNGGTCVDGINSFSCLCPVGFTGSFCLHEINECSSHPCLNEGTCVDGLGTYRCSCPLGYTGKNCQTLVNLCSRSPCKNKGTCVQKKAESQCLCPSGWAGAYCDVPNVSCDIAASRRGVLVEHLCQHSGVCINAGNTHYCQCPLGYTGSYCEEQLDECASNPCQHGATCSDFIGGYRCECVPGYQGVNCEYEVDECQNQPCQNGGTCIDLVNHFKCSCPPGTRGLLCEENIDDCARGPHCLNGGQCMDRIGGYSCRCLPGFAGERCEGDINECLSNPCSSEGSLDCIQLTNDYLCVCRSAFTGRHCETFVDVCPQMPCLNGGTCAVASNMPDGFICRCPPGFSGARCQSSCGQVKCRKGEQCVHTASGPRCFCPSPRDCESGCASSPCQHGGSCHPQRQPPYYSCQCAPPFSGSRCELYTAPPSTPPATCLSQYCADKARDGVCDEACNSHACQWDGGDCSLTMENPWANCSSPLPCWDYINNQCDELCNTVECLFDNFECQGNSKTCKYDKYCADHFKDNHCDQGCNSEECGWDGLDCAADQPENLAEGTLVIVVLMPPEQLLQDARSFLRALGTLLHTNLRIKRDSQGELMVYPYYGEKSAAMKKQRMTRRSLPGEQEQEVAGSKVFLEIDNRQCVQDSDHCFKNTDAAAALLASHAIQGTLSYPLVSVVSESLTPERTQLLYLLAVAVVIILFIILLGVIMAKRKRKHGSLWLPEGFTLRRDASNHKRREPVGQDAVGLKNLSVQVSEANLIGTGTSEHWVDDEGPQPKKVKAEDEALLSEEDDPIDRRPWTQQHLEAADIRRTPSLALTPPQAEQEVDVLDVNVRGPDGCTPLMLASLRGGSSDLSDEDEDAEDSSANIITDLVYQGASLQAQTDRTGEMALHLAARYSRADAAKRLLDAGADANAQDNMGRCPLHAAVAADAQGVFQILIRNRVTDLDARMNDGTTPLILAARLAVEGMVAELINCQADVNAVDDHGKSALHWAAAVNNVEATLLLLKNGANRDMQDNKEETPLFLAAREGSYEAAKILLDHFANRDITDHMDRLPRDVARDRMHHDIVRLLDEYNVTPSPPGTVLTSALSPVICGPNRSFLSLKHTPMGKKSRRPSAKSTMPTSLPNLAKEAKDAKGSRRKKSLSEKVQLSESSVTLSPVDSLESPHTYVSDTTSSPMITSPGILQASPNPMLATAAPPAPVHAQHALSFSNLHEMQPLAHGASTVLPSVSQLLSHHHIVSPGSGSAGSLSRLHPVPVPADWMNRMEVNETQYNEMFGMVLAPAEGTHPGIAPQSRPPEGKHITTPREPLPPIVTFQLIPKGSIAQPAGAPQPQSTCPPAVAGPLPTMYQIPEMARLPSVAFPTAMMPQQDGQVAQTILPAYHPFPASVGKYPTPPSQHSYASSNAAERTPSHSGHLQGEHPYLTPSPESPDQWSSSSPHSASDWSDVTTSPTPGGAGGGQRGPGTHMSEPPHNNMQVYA
Sequence of Pro-neuregulin-1, membrane-bound isoform (Homo sapiens) (Q02297 whole entry, looked up, the tested form may be a part, canonical isoform): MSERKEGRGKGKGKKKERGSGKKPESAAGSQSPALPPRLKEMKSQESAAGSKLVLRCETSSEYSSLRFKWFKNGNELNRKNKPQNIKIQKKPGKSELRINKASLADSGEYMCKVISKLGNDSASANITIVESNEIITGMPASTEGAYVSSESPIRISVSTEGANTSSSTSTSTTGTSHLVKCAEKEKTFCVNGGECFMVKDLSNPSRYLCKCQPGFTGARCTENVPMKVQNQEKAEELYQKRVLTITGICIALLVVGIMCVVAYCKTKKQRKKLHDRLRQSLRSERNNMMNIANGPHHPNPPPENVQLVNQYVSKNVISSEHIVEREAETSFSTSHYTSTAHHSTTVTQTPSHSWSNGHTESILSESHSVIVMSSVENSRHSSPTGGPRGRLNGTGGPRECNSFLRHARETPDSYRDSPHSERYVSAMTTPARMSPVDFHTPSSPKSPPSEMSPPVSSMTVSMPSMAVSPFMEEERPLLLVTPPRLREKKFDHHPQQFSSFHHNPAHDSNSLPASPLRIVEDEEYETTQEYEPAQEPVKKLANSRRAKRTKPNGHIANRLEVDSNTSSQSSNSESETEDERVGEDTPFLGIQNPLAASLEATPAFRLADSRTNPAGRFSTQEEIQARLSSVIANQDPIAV

Turning to `CCOC(=O)C[C@H]1[C@H](OC(=O)c2cc3ccccc3oc2=O)[C@@H](NC(=O)C2CCCCC2)c2cc(OCCCO)ccc2N1C(=O)c1ccc2ccccc2n1`, the composite z-score is -0.662 in assay [1]; 0.0931 in assay [2]; -0.179 in assay [3]; 0.414 in assay [4]; 0.432 in [5]; 0.295 in assay [6]. The composite z-score in assay [7] was 0.675; in assay [9], 0.33; in assay [10], -0.0645. Further, the z-score in assay [8] is -0.541 (inactive).
Turning to `Cc1ccc(N2C(=O)c3ccccc3[C@](C)(C(=O)O)[C@@H]2c2ccc(CO)cc2)nc1`, the composite z-score is 1.5 in [1]; -0.461 in assay [2]; -0.224 in [3]; -1.1 in assay [4]; -1.52 in [5]; 1.91 in assay [6]. The composite z-score is -0.402 in [7], -0.663 in assay [9] and -0.181 in assay [10]. Moreover, the z-score in [8] is 0.744 (inactive).
Consider `COc1cccc([C@@H]2[C@@H](C)CC[C@H]3C(=O)N(C)[C@@H](C(C)C)C(=O)N23)c1`, for which the composite z-score was -0.413 in [1]; 0.353 in assay [2]; -0.174 in assay [3]; 0.391 in assay [4]; 0.188 in assay [5]; 0.0253 in assay [6]. For the same molecule, the composite z-score in assay [7] was 0.475; in assay [9], -0.0409; in assay [10], 0.154. In addition, the z-score in assay [8] is 0.056 (inactive).
Take `O=C1NC(=O)C2C1C=CC(C(O)C=Cc1ccc([N+](=O)[O-])cc1)N2Nc1ccccn1` (stereo not given): the composite z-score in assay [1] was -0.273; in assay [2], 0.224; in [3], 0.102; in assay [4], 0.212; in assay [5] it was 1.15; in assay [6], -0.0777. The composite z-score in [7] was 0.966; in [9], -0.199; in [10], -0.226. Besides, in assay [8], the z-score is 0.126 (inactive).
With `Cc1ccc(S(=O)(=O)N[C@H]2COC(=O)CC=C[C@H](C)COC(=O)N[C@@H](C)C(=O)CC=C[C@@H]2C)cc1`, the composite z-score in assay [1] was -0.667; in [2], 1.16; in [3] it was -0.22; in assay [4], 0.168; in assay [5], -0.0113; in assay [6] it was -0.195. Also, the composite z-score came out at 0.527 in [7], 0.0218 in assay [9] and 0.0053 in assay [10]. The z-score in assay [8] is 0.502 (inactive).
Take `C=C(COC)C(=O)CC[C@H](OC(=O)c1ccccc1-c1ccccc1C(=O)O)c1cccc(OCCO)c1`: the composite z-score in assay [1] was -0.102; in assay [2], 1.15; in assay [3], -0.103; in assay [4] it was 0.24; in assay [5] it was 0.0421; in assay [6], 1.66. Further, the composite z-score is 1.37 in [7], -0.25 in [9] and -0.0296 in [10]. In addition, in assay [8], the z-score is -3.97 (inactive).
Take `COC(=O)Cn1c(C(=O)N2CCCC2)cc2c1C[C@H]1CN(C(=O)c3ccccc3)[C@@](Cc3ccccc3)(C(=O)OC)[C@@H]21`: the composite z-score in assay [1] is 0.0841; in assay [2] it was -0.0841; in assay [3], 0.0915; in [4], 0.381; in [5], 1.56; in [6], 1.96. For the same molecule, the results for the composite z-score in assay [7], in assay [9] and in [10] were 1.17, 0.76 and -0.119, respectively. For the same molecule, in assay [8], the z-score is 1.07 (inactive).
Turning to `COc1ccc(CCN2C(=O)[C@@]3(c4ccc([N+](=O)[O-])cc4)CC(=O)N(CC45CC6CC(CC(C6)C4)C5)[C@@H]3c3ccc(CO)cc32)cc1`, the composite z-score in [1] was 0.188; in assay [2], -0.063; in assay [3], 0.0201; in [4], 0.142; in assay [5] it was -0.18; in [6], 0.978. Also, the composite z-score in [7] is 0.956; in assay [9] it was -0.0561; in assay [10], -0.0296. In addition, in assay [8], the z-score was -0.241 (inactive).
Take `C=CCN1C(=O)[C@]2(O[C@H](CCn3cc(CCO)nn3)[C@@H]([Si](C)(C)c3ccc(OC)cc3)[C@@H]2C)c2cc(NC(=O)c3ccc(OC)cc3)ccc21`: the composite z-score is 0.615 in [1]; 0.473 in assay [2]; 0.0051 in [3]; -0.0488 in [4]; 0.48 in assay [5]; 0.439 in [6]. The composite z-score in [7] worked out at 0.974; in assay [9], 0.479; in assay [10], 0.176. The z-score in assay [8] was -2.48 (inactive).
As to `CC(=O)NCCCC[C@@H]1NC(=O)[C@H]2C[C@@H](C(=O)NCCCCCCN(C)C)[C@@H](c3ccc(O)cc3)N2C1=O`, the composite z-score in assay [1] was -0.463; in assay [2], 1.68; in [3], -0.0876; in assay [4], 0.785; in assay [5], 0.269; in assay [6] it was 1.43. The composite z-score in assay [7] turned out to be 1.48; in assay [9], 0.31; in assay [10] it was 0.0401. Further, in assay [8], the z-score was 4.59 (inactive).
`Cc1ccc(S[C@]2(C(=O)NC(C)C)CC(=O)N(Cc3cc(C(F)(F)F)cc(C(F)(F)F)c3)[C@@H]2c2ccc(CO)cc2I)cc1`: the composite z-score in [1] is 0.808; in assay [2], -0.666; in [3], -0.103; in assay [4], -0.345; in [5], -1.7; in [6] it was 1.53. In addition, the composite z-score in assay [7] is 0.74; in [9] it was -0.666; in assay [10], -0.0994. In assay [8], the z-score was -0.321 (inactive).
Regarding `C=C[C@H](OC)[C@@H](OC(=O)Nc1ccc(SC)cc1)c1ccc(O)c(F)c1`, the composite z-score was -0.0125 in assay [1]; -0.22 in assay [2]; -0.0493 in [3]; 0.2 in [4]; 0.474 in assay [5]; 0.756 in [6]. Also, the composite z-score in assay [7] is 1.03; in assay [9], -0.212; in [10], 0.109. For the same molecule, the z-score in assay [8] is 4.46 (inactive).

(Values after PubChem BioAssay.)
